# Assay outcomes from PubChem BioAssay.
# In the library only some 28% were active in any assay of this set; here they are far more common.
# hDAT+cocaine – human DAT dopamine uptake with cocaine, either direction | Q01959 | actives 1.3% (n = 110,000) | B-score at 10 µM | LLC-PK1 hDAT cells, [14C]-dopamine uptake with cocaine IC80; actives deviate in either direction;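 active = Z score or B-score, a plate-position-corrected score, falls beyond the plate's 99.7% confidence bounds, in either direction; inactive = both scores lie inside the 99.7% bounds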;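 also: scored against the spread of the other compound wells on the same plate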
# Target sequence (Q01959 whole entry, looked up): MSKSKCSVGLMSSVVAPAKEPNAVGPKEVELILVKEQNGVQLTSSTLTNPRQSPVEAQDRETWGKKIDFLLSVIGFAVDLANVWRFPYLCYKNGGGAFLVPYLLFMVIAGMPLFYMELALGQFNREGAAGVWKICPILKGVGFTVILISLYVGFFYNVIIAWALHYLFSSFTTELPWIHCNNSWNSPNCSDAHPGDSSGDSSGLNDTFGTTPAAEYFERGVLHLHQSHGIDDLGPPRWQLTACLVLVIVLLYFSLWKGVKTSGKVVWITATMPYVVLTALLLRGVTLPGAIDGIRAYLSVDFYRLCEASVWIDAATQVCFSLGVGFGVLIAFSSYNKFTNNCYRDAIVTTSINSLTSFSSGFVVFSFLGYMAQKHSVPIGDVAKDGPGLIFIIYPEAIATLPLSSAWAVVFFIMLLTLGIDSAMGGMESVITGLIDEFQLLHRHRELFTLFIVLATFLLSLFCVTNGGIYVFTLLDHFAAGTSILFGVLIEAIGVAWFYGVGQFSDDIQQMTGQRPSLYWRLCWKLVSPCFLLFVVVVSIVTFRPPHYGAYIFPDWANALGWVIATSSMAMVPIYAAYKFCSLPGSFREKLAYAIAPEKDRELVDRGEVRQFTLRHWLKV
# D1 mod – D1 dopamine receptor (human) allosteric modulation; P21728; actives 5.9% (n = 58,000); AID 641; HEK293 D1, CRE-luciferase, dopamine EC30 potentiation; actives deviate in either direction; B-score at 10 µM;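 active = luminescence count or its row- and column-corrected plate score outside the 99.7% band of the plate's sample wells, on either side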
# CYP2C19 act – cytochrome P450 2C19 (human) activation | P33261 | recombinant CYP2C19, luciferin-H EGE luminescence; stronger effect = higher value; 0 = fully inhibited enzyme, 1 = untreated enzyme | activation factor at 5 µM | 96,000 tested, under 10 active | AID 1025;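 active = activation factor of at least 2 at 5 µM in the primary screen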;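 also: 0 = wells with 2.5 mM tranylcypromine and 1 = vehicle-only wells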
# CYP2C9 inh – blocks human cytochrome P450 2C9. actives 20% (n = 96,000). CYP2C9 Supersomes, luciferin-H conversion, luminescence. P11712. inhibition, % at 5 µM;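 active = blocking of liver enzyme CYP2C9 beyond about 50% at 5 µM, limit read from the data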
# CYP2C9 act – increases human cytochrome P450 2C9 activity | recombinant CYP2C9, luciferin-H conversion, luminescence; stronger effect = higher value; factor 1 = untreated enzyme, 0 = blocked | activation factor at 5 µM | P11712 | AID 1024 | actives 1.4% (n = 96,000);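 active = activation factor of 2 or more for CYP2C9 at a 5 µM dose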;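 also: 0 = sulfaphenazole-blocked wells and 1 = vehicle-only wells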
# CYP2C19 inh – human CYP2C19 inhibition. CYP2C19 Supersomes, luciferin-H EGE luminescence, 30 min. inhibition, % at 5 µM. actives 21% (n = 96,000);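 active = CYP2C19 inhibition above a set limit at 5 µM in the primary screen, cut at about 50% in these data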;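 also: plate controls were negative control wells for no effect and 2.5 mM tranylcypromine positive control for full effect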
# * marks the source's active call; other numbers are inactive results; . = not tested or not shown.
SMILES,hDAT+cocaine,D1 mod,CYP2C19 act,CYP2C9 inh,CYP2C9 act,CYP2C19 inh
CCCn1c(=O)c(C(=O)NCc2ccccn2)c(O)c2ccccc21,0.63,3.9,0.7,18,0.8,28
COc1ccc(/C=N/NC(=O)Nc2nonc2N)cc1,0.042,.,.,.,.,.
COC(=O)c1cccc(NC2CC(=O)N(c3ccc(OC)c(OC)c3)C2=O)c1 (configuration not stated),1.1,.,0.5,10,0.9,53*
O=C(N/N=C/c1c[nH]c2ccc(Br)cc12)c1ccn(Cc2ccc(Cl)cc2)n1,.,.,0.7,48,0.5,30
CCN(CC)S(=O)(=O)c1ccc2nc(SC)sc2c1,0.48,.,0.2,33,0.7,78*
O=C(Nc1ccc(N2CCCCC2)cc1)c1cccnc1,0.45,-0.8,0.7,68*,0.3,32
Cc1nn(C)c(C)c1NS(=O)(=O)c1ccccc1,-1.6,1.6,0.7,7,0.9,27
CSc1nc(-c2ccccc2O)nc(-c2ccccc2O)n1,.,0.41,.,.,.,.
COc1cccc(NC(=S)NCCC(c2ccccc2)c2ccccc2)c1,0.83,.,0.4,68*,0.3,55*
CCOC(=O)c1[nH]c(C)c(C(=O)N(C)C)c1C,-0.2,1.5,0.9,0,1,7
CCOC(=O)c1sc(NC(=O)CN(CC(C)C)CC(C)C)c(C(=O)OCC)c1C,1.9,.,0.7,62*,0.4,35
COc1ccc(NC2=NCC(=O)N2c2ccccc2)c(OC)c1,0.41,-0.042,0.4,52*,0.5,64*
CC(C)Cn1nc(NC(=O)C(C)(C)C)c2cc3ccccc3nc21,0.65,.,0.6,52*,0.5,36
COCCCn1cnnc1SCC(=O)Nc1ccc(S(=O)(=O)N2CCCC2)cc1,0.23,.,0.8,19,0.8,18
Clc1cccc(OCCn2cncn2)c1Cl,-0.63,0.4,0.2,-81,1.8,84*
CCCc1nc(SCC(=O)N2CCc3ccccc32)c2c(C)c(C)sc2n1,.,.,0.8,80*,0.2,22
COC(=O)CSC1=C(C#N)C(c2ccc(C)cc2)C2=C(CCCC2=O)N1 (configuration not stated),0.16,0.32,0.9,31,0.7,7
CCCc1cc(C(=O)O)c2ccccc2n1,-0.35,.,1.1,-5,1,-14
CCOC(=O)c1c(NC(=O)CCN2C(=O)c3ccccc3C2=O)sc(C(=O)OC(C)C)c1C,0.065,.,0.8,60*,0.4,23
CCOC(=O)N1CCN(C(=O)c2cn(CC)c3cc(N4CCN(C)CC4)c(F)cc3c2=O)CC1,.,0.11,.,.,.,.
CCC(CC)NC(=O)CSc1nnc(-c2ccc(OC)cc2)n1C(C)C,0.49,.,1.1,21,0.8,-12
Cc1nn(C)cc1CNC(=O)c1cccc(Cl)c1,0.86,.,0.8,46,0.5,17
O=C(Cn1ncc2c(=O)oc3ccccc3c21)NCCN1CCN(c2ccccc2F)CC1,-0.95,.,1,35,0.7,4
COc1ccccc1CN1CC(C(=O)NC2CCCCC2)CC1=O (configuration not stated),-1.5,0.013,0.9,-20,1.2,12
O=c1cc(-c2ccc(O)c(O)c2)oc2cc(O)c(C3OC(CO)C(O)C(O)C3O)c(O)c12 (configuration not stated),0.82,.,.,.,.,.
SMILES,hDAT+cocaine,D1 mod,CYP2C19 act,CYP2C9 inh,CYP2C9 act,CYP2C19 inh
c1coc(-c2nn3c(Cn4nnc5ccccc54)nnc3s2)c1,-0.26,1.2,0.2,45,0.5,76*
Cc1ccc(CNC(=O)c2coc(=O)c3ccccc23)o1,-0.31,0.28,0.9,8,0.9,11
CC1CCCC(NC(=O)C2CCCN2S(=O)(=O)c2cccc3nsnc23)C1C (configuration not stated),0.12,.,0.1,57*,0.4,87*
O=CNCCCc1nc2ccccc2n1Cc1cccc2ccccc12,1.1,.,0,91*,0.1,97*
O=S(=O)(NCC(c1cccnc1)N1CCN(Cc2ccccc2)CC1)c1ccccc1 (configuration not stated),0.0052,-0.33,.,.,.,.
CC1(C)CN=C(N2CCN(C3=NCC(C)(C)S3)CC2)S1,.,1.5,0.9,4,1,9
CCn1c(-c2cc(-c3cc(OC)ccc3OC)nc3ccccc23)n[nH]c1=S,0.3,.,0.1,97*,0,88*
CN(C)S(=O)(=O)Oc1cccc(C(=O)Nc2ccc(Cl)cc2)c1,-0.6,.,0.6,68*,0.3,45
O=C(Cc1ccccc1)Nc1ccc(N2CCN(Cc3ccccc3F)CC2)cc1,0.0059,.,0.8,26,0.7,22
C=CCn1c(=O)c2ccccc2n2c(SCC(=O)Nc3cc(C)on3)nnc12,0.0041,4.6,0.7,50*,0.5,31
